{"source": "PubChem BioAssay (Tox21)", "note": "Records with an inconclusive call do not appear. A call without a number means that no potency is given here. Active and inactive are the calls of the source. Calls follow the shape of the full dose curve."}
{"assay": "qHTS assay to identify small molecule agonists of the progesterone receptor (PR) signaling pathway - cell viability counter screen (AID 1346799); also: nearly all actives have a fitted effect of over 45% in size", "conditions": "PR-UAS-bla HEK293T viability, CellTiter-Glo luminescence, 16 h; series mostly up to 92.4 µM", "procedure,_shortened": "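Using the same plates as the PR reporter screen, HEK293T PR-UAS-bla cells received compounds for 16 hr at 37C and were then lysed with CellTiter-Glo; luminescence was read 30 min later at room temperature.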"}
{"smiles": "CC1(C)OC[C@@H](COC(=O)CCc2ccc(OC[C@@H](O)CNCCNC(=O)N3CCOCC3)cc2)O1", "Potency": "inactive"}
{"smiles": "CCC(C(=O)NC(=O)NC(C)=O)c1ccccc1", "note": "(stereo not given)", "Potency": "inactive"}
{"smiles": "CC(C)(N)C#N", "Potency": "inactive"}
{"smiles": "CN1C(C)(C)CC(O)CC1(C)C", "Potency": "inactive"}
{"smiles": "O=C(c1ccccc1)C1(O)CCCCC1", "Potency": "inactive"}
{"smiles": "[O-][n+]1cccc(CO)c1", "Potency": "inactive"}
{"smiles": "CC(C)CC(C)(N)C#N", "note": "(stereo not given)", "Potency": "inactive"}
{"smiles": "CC(COc1ccccc1)NN", "note": "(stereo not given)", "Potency": "inactive"}
{"smiles": "C=CC(=O)OCCCl", "Potency": "inactive"}
{"smiles": "NS(=O)(=O)Cc1noc2ccccc12", "Potency": "inactive"}
{"smiles": "CCNS(=O)(=O)c1ccc(C)cc1", "Potency": "inactive"}
{"smiles": "CC(=O)NC(=O)c1ccccc1O", "Potency": "inactive"}
{"smiles": "O=C(CO)[C@@H](O)[C@H](O)[C@H](O)CO", "Potency": "inactive"}
{"smiles": "CN(C)[C@@H]1C(=O)C(C(=O)NCN2CCCC2)=C(O)[C@@]2(O)C(=O)C3=C(O)c4c(O)cccc4[C@@](C)(O)C3C[C@@H]12", "note": "(stereo not given in full)", "Potency": "inactive"}
{"smiles": "Clc1cc(Cl)cc(Cl)c1", "Potency": "inactive"}
{"smiles": "O=C1CCCCCCCCCCCCCCO1", "Potency": "inactive"}
{"smiles": "CCCO[Si](OCCC)(OCCC)OCCC", "Potency": "inactive"}
{"smiles": "O=Cc1cccc(Br)c1", "Potency": "inactive"}
{"smiles": "C[N+](C)(CCOc1ccccc1)Cc1cccs1", "Potency": "inactive"}
{"smiles": "CN1CCC(=C2c3ccccc3CCc3cccnc32)CC1", "Potency": "inactive"}
{"smiles": "CCCCc1ccc2c(n1)[C@@H](c1ccc(OC)cc1C[C@H](C)C(=O)O)[C@H](C(=O)O)[C@H]2c1ccc2c(c1)OCO2", "Potency": "inactive"}
{"smiles": "CC(=O)c1ccc2ccccc2c1", "Potency": "inactive"}
{"smiles": "c1ccc(Cc2ccccc2)cc1", "Potency": "inactive"}
{"smiles": "C=C(C)C(=O)OCC1CCCO1", "note": "(stereo not given)", "Potency": "inactive"}
{"smiles": "CN(C)CCCN(C)CCCN(C)C", "Potency": "inactive"}
